High-throughput results: PubChem BioAssay, The Scripps Research Institute Molecular Screening Center
Only some compounds are listed: those with a hit (about 3.4% of all), similar ones and a draw of the others.
MITF primary: MITF inhibitors, primary screen, biochemical, AlphaScreen, human; AlphaScreen MITF homodimerization, bead proximity signal; inhibition, % at 2.6 µM; 650,000 tested, 0.91% active; Microphthalmia-associated transcription factor (Homo sapiens), O75030; in the data active = inhibition above about 50%;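 note: 0% = vehicle wells with protein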
Target sequence (O75030 whole entry, looked up): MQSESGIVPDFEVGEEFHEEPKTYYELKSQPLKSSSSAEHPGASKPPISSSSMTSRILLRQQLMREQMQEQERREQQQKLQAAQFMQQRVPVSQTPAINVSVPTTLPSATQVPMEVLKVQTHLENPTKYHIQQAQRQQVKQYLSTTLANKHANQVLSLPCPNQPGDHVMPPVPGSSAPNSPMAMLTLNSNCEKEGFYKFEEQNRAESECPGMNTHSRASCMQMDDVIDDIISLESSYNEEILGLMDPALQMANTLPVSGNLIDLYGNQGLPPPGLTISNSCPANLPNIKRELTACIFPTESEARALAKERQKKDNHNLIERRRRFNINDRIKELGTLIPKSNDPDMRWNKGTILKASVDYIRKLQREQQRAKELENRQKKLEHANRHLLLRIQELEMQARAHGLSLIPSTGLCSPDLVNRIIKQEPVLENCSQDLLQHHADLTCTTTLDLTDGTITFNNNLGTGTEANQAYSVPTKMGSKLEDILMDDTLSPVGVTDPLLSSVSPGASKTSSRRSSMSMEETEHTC
FBW7 act: FBW7 E3 ligase activators, primary screen, biochemical, AlphaScreen, human; AlphaScreen FBW7–phospho-cyclin E peptide binding, activator screen; normalized activity (activation), % at 26.1 µM; 650,000 tested, 0.13% active; AID 1259310, 2017; in the data active = normalized activity above about 1.9%;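 note: purified mutant Fbw7 with reduced substrate affinity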
TEAD-YAP block: TEAD-YAP interaction inhibition, primary screen, TEAD-YAP interaction inhibitor project, luminescence, HEK-TIYL cells | TEAD-Gal4/YAP UAS-luciferase luminescence | inhibition, % at 9.12 µM | 640,000 tested, 1.4% active | AID 1259422, 2018; in the data active = inhibition above about 32%;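 note: 0% = median of test compound wells and 100% = reference inhibitor wells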
GPR151 activ: activators of human GPR151, primary screen, cell-based, PathHunter beta-arrestin, luminescence; activation, % at 11.2 µM; AID 1508602, 2020; PathHunter beta-arrestin GPR151 cells; G-protein coupled receptor 151 (Homo sapiens), Q8TDV0; 650,000 tested, 1% active; in the data active = activation above about 4.9%;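 note: 0% = median of compound wells and 100% = cells with positive control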
MITF confirm: MITF inhibitors, retest of hits, confirmation, biochemical, AlphaScreen, triplicate; shares compounds with MITF primary; AlphaScreen MITF homodimerization, biotin/His-MITF beads; inhibition, % at 2.6 µM; 4,700 tested, 16% active; AID 1259372, 2018;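 active = inhibition above a cutoff derived from the DMSO control wells, cut at about 28% in these data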;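 note: 0% = MITF dimer wells with DMSO only; inhibitors lower the bead chemiluminescence by keeping MITF from dimerizing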
AlphaScreen DR: AlphaScreen optical interference compounds, dose response, counter-screen, biochemical, HTS; IC50, µM; shares compounds with MITF primary; 480 tested, 6% active; AlphaScreen optical interference counterscreen, cell-free; call rule not given here
AlphaScreen intf2: AlphaScreen optical interference compounds, counter-screen for MITF inhibitor project, biochemical, triplicate | LysRS AlphaScreen counterscreen, signal interference | shares compounds with MITF primary | inhibition, % at 2.6 µM | 4,700 tested, 7.6% active | AID 1259376, 2018;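 active = inhibition above a cutoff derived from the DMSO control wells, cut at about 30% in these data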
GPR151 conf act: GPR151 activators, triplicate retest, confirmation, cell-based, PathHunter beta-arrestin, luminescence; shares compounds with GPR151 activ; AID 1508609, 2020; GPR151 PathHunter beta-arrestin cells, 90 min; % of EA-reagent control over plate median; 6,700 tested, under 10 active; activation, % at 11.2 µM;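 active = mean percent activation across replicates above the confirmation screen cutoff of 4.91%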
GPR119 counter: GPR119 activators in beta-arrestin cells, counter-screen for GPR151 activator project, cell-based, PathHunter beta-arrestin, luminescence, triplicate; activation, % at 11.2 µM; 90 min; 0 = compound-well median, 100 = enzyme-acceptor control; 6,700 tested, 0.3% active; shares compounds with GPR151 activ; AID 1508611, 2020;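 active = mean percent activation in the counterscreen above 29.09%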;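 note: counterscreen on off-target GPR119 to flag nonselective hits from the GPR151 activator screen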
Numbers without * were called inactive; · = no result given.

SMILES | MITF primary | FBW7 act | TEAD-YAP block | GPR151 activ | MITF confirm | AlphaScreen intf2 | GPR151 conf act | GPR119 counter | others
COc1ccc(Cl)cc1NC(=O)NNC(=O)c1cc2occc2[nH]1 | 3.6 | 0.1 | -31.1 | -0.5 | · | · | · | ·
c1cnc2nc(SCc3cn4ccccc4n3)[nH]c2c1 | 68.0* | -0.2 | 0.5 | 6.8* | 10.2 | 0.2 | 0.4 | 7.3
O=C(CN1CCC(N2CCCCC2)CC1)Nc1ccccc1O | 52.2* | 0.2 | 2.3 | 5.7* | 7.6 | 2.9 | -0.5 | -2.2
C=CCC1(CC=C)CCCCN1C(=O)CC1C(=O)NCCN1Cc1ccoc1 (configuration not stated) | 79.7* | 0.5 | 1.7 | 6.4* | -0.1 | -1.1 | -0.1 | -9.3
O=C(Nc1ccccc1-c1nc2ccccc2[nH]1)C1COc2ccccc2O1 (configuration not stated) | -5.2 | 0.0 | -2.6 | -0.4 | · | · | · | ·
c1ccc2c(CN3CCOCC3)cccc2c1 | 37.7 | 0.2 | 7.8 | -0.1 | · | · | · | ·
CC(=O)Nc1cnc2cnc(-c3ccc(C(C)C)cc3)cn12 | 15.2 | -0.3 | 8.8 | 5.2* | · | · | -0.8 | -3.9
COc1cc(OC)cc(-n2nc(C(=O)N3CCCCCC3)c3ccccc3c2=O)c1 | 0.4 | 0.1 | -3.3 | 1.4 | · | · | · | ·
O=S(=O)(Nc1cc(Br)c(O)c(Br)c1)c1ccccc1 | 17.4 | 0.1 | 2.9 | 1.7 | · | · | · | ·
CCn1ccnc1CN1CCN(Cc2cccc(OC)c2)C(CCO)C1 (configuration not stated) | 52.9* | 0.2 | -9.1 | 17.6* | 28.4* | 16.2 | -0.1 | 1.8 | AlphaScreen DR=>6.48
Cc1ccc(N2C(=O)c3ccccc3NC2c2cccc([N+](=O)[O-])c2)cc1 (configuration not stated) | 62.7* | -0.1 | -8.9 | 8.6* | 77.3* | 6.0 | -0.4 | -12.5 | AlphaScreen DR=>5.15
Cn1cc(-c2[nH]nc3nc(-c4cccc(CO)c4)ccc23)cn1 | -11.7 | -0.3 | -19.3 | -0.5 | · | · | · | ·
Cc1cc(C(F)(F)F)c(C#N)c(=O)n1C | -2.1 | -0.1 | 1.9 | 2.4 | · | · | · | ·
COc1ccc2ccccc2c1CN1CCN(CC(C)(C)C)C(CCO)C1 (configuration not stated) | 10.8 | 0.5 | -3.3 | 7.7* | · | · | -0.5 | -7.3
COc1ccccc1OCCn1cc(C(=S)N2CCOCC2)c2ccccc21 | 15.4 | -0.2 | -5.2 | -0.3 | · | · | · | ·
COc1ccc(CCNc2ncnc3c2nc(-c2c(C)nn(C)c2C)n3C(C)C)cc1 | 19.9 | 0.1 | -6.2 | 0.0 | · | · | · | ·
COc1ccccc1CC(=O)N1CC[C@@H]2[C@H](CCCN2C(=O)c2occc2C)C1 | 51.6* | 0.0 | 6.1 | 7.3* | -6.4 | -0.1 | -0.1 | 7.5
CCc1cc(OCCCCN2CCNCC2)ccc1Cl | 54.4* | 0.0 | -14.9 | 6.4* | 1.7 | -1.0 | -0.1 | 4.7
COc1cc(C(=O)N2CCN(Cc3ccccc3C(F)(F)F)CC2)cc(OC)c1OC | 59.1* | -0.4 | 6.0 | 12.0* | 3.4 | 10.1 | 1.3 | 26.1
COc1ccc(C2C(C#N)=C(N)Oc3ccc4ccccc4c32)cc1OC (configuration not stated) | -1.4 | -0.1 | -7.9 | 1.6 | · | · | · | ·
COC(=O)c1ccccc1NC(=O)CSc1nc2ccccc2c(=O)[nH]1 | 1.8 | 0.0 | 5.3 | 0.1 | · | · | · | ·
C=CCNCCOCCOc1ccc(OCC)cc1 | 51.4* | 1.6 | 14.6 | 6.0* | 48.9* | 7.4 | 0.7 | 0.6 | AlphaScreen DR=>6.48
Cc1nc2sc3c(c2c(=O)n1Cc1ccc(C(C)(C)C)cc1)CCCC3 | 8.7 | 0.0 | 18.8 | 1.6 | · | · | · | ·
CCOC(=O)CSc1nc2ccc(NC(=O)CSCC(=O)Nc3ccccc3)cc2s1 | -1.7 | 0.0 | 1.8 | 4.9* | · | · | 0.5 | 6.4
COc1ccc(CCNS(=O)(=O)c2ccc(F)c(C(=O)Nc3ccc(C(F)(F)F)cc3)c2)cc1OC | -20.4 | 0.2 | 4.5 | -1.1 | · | · | · | ·
SMILES | MITF primary | FBW7 act | TEAD-YAP block | GPR151 activ | MITF confirm | AlphaScreen intf2 | GPR151 conf act | GPR119 counter | others
Cc1cc(C)n(/N=C/c2c(O)ccc3ccccc23)c(=O)c1 | 1.5 | 0.0 | 5.5 | -0.2 | · | · | · | ·
O=C(O)C1CCCc2c1[nH]c1ccc(Br)cc21 (configuration not stated) | 9.8 | 0.2 | -6.5 | 0.3 | · | · | · | ·
NC(=O)c1ccccc1NC(=S)NC(=O)c1cccc(Cl)c1 | -8.0 | -0.3 | -49.4 | 0.5 | · | · | · | ·
COc1ccc(OC)c(CN2CCN(Cc3ccc(C)cc3)CC2)c1 | 83.3* | -0.1 | -3.1 | 5.5* | 0.8 | 7.1 | -1.2 | -18.9
Clc1cc2c(c3ncccc13)OCN(CCCN1CCOCC1)C2 | 92.0* | -0.4 | 26.9 | 5.2* | 102.3* | 100.3* | -0.5 | 3.4
CNC(=O)c1ncccc1Nc1cc(Nc2ccc3c(c2)CC(=O)N3)ncc1C(F)(F)F | 0.3 | 0.6 | 7.5 | 0.1 | · | · | · | ·
COCCNC(=O)c1sc2ncnc(N3CCN(c4ccccn4)CC3)c2c1C | 1.6 | -0.2 | 13.1 | -0.2 | · | · | · | ·
CCN(CC)S(=O)(=O)c1ccc(N/N=C/c2ccccc2[N+](=O)[O-])nc1 | 0.6 | -0.1 | -2.3 | 1.0 | · | · | · | ·
COc1ccc(CCNc2ccnc(Nc3ccc(-n4ccnc4)cc3)n2)cc1 | -0.4 | -0.2 | 82.5* | 6.5* | · | · | 2.4 | 38.3*
O=C(CCC1CCCN(C(=O)C2CCOCC2)C1)NCc1ccc(F)c(F)c1 (configuration not stated) | 9.5 | 0.1 | -2.5 | -0.1 | · | · | · | ·
Clc1cccc(CN2CCOCC2)c1Cl | 60.0* | 0.4 | 2.2 | 9.9* | -6.2 | -8.0 | -0.1 | 5.9
CC(C)(C)c1ccccc1NC(=O)CCl | 5.4 | 0.1 | 4.9 | -1.4 | · | · | · | ·
Cc1ccccc1OCCOCCn1cnc2ccccc21 | 71.9* | -0.1 | 15.1 | 4.9* | 14.4 | 19.3 | 0.0 | 13.6
CCOC(=O)c1c(NC(=O)c2ccccc2Cl)sc2c1CC(C)(C)NC2(C)C | -2.8 | 0.0 | -16.3 | 1.7 | · | · | · | ·
O=C(c1ccncc1)N1CCN(Cc2cccnc2)CC1 | 67.6* | 0.0 | 7.2 | 9.0* | -17.9 | -4.8 | 0.1 | 15.0
Fc1ccccc1-c1cc(NCCCn2ccnc2)nc(-c2ccncc2)n1 | 61.9* | -0.8 | 2.9 | 7.5* | 34.4* | 40.8* | -1.1 | -7.2
